Assay results from PubChem BioAssay.
Several values for one entry are separate records, joined by “and”; a condition that tells them apart may be missing. Equal entries are not always repeated. Where a structure was tested more than once in an assay, its records may differ in their call. Activity calls are given as the source filed them.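 How the source made its calls, unless noted: active means mean inhibition above 46.68%, the untreated control wells mean plus 3 SD; inactive means the rest.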

Key:
[1] = biological target: Nuclear receptor coactivator 3 (Homo sapiens) (UniProt Q9Y6Q9); assay: SRC3 coactivator transcriptional activity inhibitors, confirmation, cell-based, luminescence, quadruplicate (AID 588792;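 active means mean inhibition over 43.08%, the solvent-only control mean plus 3 SD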;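 further: 0% = DMSO treated cells and 100% = gossypol at 36 µM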); settings: HEK293 GAL4-SRC3 luciferase reporter, at 3.6 µM, stronger effect = higher value
[2] = test system: transactivating tegument protein VP16 (Human herpesvirus 1), Gal4-VP16 luciferase reporter; assay: VP16 transactivation inhibitors, counter-screen for SRC3 inhibitor project, cell-based, luminescence, high throughput (AID 588794; in the data active means inhibition above about 30%); settings: mammalian cells, VP16-driven luciferase reporter luminescence; at 3.6 µM; stronger effect = higher value
[3] = biological target: Nuclear receptor coactivator 1 (Homo sapiens) (UniProt Q15788); assay: SRC1 coactivator transcriptional activity inhibitors, confirmation, cell-based, luminescence, quadruplicate (AID 588820); settings: HEK293 GAL4-SRC1 luciferase reporter, at 3.6 µM, stronger effect = higher value;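 further: 0% = DMSO wells and 100% = gossypol 36 µM treated wells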
[4] = VP16 transactivation inhibitors, counter-screen for SRC1 inhibitor project, cell-based, luminescence, high throughput (AID 588824; in the data active means inhibition above about 25%); settings: cell-based VP16 transactivation luciferase luminescence; at 3.6 µM; stronger effect = higher value
[5] = StAR promoter reporter inhibitors, counter-screen for LRH-1 inverse agonist project, cell-based, luminescence, high throughput (AID 651611; in the data active means inhibition above about 28%); settings: StAR promoter luciferase reporter counterscreen, at 3.6 µM, stronger effect = higher value
[6] = biological target: Nuclear receptor subfamily 5 group A member 2 (Homo sapiens) (UniProt O00482); assay: LRH-1 (NR5A2) inverse agonists, retest, confirmation, cell-based, luminescence (AID 651613; in the data active means inhibition above about 42%;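 further: HEK293T cells co-transfected with LRH-1 and StAR promoter luciferase reporter; 0% = vehicle wells and 100% = parental cells lacking receptor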); settings: cell-based LRH-1 luciferase reporter, inverse agonism; at 3.6 µM; stronger effect = higher value
[7] = biological target: Steroidogenic factor 1 (Homo sapiens) (UniProt Q13285); assay: SF1 (NR5A1) inverse agonists, counter-screen for LRH-1 inverse agonist project, cell-based, luminescence, high throughput (AID 651614; in the data active means inhibition above about 44%;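 further: cells cotransfected with StAR promoter reporter and SF1 expression vector; 0% = vehicle on cells with receptor and 100% = vehicle on cells lacking receptor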); settings: cell-based SF1 luciferase reporter, at 3.6 µM, stronger effect = higher value
[8] = VP16 transactivation reporter inhibitors, counter-screen for LRH-1 inverse agonist project, cell-based, luminescence, high throughput (AID 651615; in the data active means inhibition above about 33%); settings: Gal4-VP16 luciferase reporter cells, at 3.6 µM, stronger effect = higher value

Sequence of Nuclear receptor coactivator 3 (Homo sapiens) (Q9Y6Q9 whole entry, looked up, the tested form may be a part): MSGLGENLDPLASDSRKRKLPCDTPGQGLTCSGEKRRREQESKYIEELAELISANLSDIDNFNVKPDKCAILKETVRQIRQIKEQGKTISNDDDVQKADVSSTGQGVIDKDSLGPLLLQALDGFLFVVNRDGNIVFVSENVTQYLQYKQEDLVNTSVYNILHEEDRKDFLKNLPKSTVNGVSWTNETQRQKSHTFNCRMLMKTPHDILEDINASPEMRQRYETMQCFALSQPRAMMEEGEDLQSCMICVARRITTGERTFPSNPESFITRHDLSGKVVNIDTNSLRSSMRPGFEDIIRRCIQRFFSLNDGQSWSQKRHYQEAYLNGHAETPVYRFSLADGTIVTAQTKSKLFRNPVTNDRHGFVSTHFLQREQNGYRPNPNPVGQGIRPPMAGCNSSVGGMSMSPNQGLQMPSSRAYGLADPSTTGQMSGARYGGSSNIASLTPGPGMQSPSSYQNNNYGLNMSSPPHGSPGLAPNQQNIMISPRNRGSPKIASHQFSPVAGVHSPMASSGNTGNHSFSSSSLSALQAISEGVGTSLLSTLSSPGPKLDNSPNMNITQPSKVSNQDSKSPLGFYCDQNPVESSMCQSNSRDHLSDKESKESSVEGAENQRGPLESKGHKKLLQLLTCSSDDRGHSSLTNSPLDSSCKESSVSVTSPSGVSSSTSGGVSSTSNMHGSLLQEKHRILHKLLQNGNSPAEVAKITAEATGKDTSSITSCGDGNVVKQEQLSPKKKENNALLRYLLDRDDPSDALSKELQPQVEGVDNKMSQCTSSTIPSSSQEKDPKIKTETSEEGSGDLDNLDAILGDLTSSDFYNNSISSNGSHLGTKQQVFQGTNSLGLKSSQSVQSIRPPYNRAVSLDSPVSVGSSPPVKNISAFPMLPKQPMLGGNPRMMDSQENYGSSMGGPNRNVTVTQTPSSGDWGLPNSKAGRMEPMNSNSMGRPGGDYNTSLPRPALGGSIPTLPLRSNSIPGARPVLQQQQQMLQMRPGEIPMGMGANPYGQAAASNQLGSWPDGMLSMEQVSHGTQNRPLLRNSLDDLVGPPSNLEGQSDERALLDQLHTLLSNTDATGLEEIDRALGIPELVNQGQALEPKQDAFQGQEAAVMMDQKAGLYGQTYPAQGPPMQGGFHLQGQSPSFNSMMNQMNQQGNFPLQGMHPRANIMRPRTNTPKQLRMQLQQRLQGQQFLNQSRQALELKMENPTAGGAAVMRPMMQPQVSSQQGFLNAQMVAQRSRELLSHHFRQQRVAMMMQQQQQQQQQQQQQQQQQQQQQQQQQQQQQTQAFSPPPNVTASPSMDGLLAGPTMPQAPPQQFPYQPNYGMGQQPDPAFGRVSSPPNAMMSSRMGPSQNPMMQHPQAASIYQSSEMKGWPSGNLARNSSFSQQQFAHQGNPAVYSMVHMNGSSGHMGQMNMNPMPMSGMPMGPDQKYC
Sequence of Nuclear receptor subfamily 5 group A member 2 (Homo sapiens) (O00482 whole entry, looked up): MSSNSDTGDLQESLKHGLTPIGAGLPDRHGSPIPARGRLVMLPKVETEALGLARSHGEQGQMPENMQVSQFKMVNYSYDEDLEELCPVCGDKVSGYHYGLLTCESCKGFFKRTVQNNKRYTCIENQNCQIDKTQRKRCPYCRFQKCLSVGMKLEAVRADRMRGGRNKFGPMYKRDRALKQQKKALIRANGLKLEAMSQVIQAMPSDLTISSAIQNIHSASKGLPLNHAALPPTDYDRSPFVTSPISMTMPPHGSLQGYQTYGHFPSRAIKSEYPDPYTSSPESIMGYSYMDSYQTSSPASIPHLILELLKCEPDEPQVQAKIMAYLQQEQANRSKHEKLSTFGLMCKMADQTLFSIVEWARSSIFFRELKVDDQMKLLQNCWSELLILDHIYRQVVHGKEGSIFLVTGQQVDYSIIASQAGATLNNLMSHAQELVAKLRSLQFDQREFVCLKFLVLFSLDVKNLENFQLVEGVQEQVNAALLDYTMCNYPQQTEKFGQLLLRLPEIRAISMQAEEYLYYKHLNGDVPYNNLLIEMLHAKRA
Sequence of Steroidogenic factor 1 (Homo sapiens) (Q13285 whole entry, looked up, the tested form may be a part): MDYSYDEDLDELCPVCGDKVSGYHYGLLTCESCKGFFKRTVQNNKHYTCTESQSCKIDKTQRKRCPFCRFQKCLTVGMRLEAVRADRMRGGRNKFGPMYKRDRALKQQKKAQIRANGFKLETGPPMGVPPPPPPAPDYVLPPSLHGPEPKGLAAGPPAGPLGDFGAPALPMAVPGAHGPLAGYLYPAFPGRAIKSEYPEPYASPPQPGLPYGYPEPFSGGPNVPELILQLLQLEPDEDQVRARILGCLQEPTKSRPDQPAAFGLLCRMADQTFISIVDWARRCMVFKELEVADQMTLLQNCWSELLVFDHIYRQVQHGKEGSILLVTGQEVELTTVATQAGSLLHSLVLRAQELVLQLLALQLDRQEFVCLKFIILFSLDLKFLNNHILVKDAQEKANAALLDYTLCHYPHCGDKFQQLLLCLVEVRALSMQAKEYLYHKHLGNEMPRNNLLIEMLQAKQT
Sequence of Nuclear receptor coactivator 1 (Homo sapiens) (Q15788 whole entry, looked up, the tested form may be a part): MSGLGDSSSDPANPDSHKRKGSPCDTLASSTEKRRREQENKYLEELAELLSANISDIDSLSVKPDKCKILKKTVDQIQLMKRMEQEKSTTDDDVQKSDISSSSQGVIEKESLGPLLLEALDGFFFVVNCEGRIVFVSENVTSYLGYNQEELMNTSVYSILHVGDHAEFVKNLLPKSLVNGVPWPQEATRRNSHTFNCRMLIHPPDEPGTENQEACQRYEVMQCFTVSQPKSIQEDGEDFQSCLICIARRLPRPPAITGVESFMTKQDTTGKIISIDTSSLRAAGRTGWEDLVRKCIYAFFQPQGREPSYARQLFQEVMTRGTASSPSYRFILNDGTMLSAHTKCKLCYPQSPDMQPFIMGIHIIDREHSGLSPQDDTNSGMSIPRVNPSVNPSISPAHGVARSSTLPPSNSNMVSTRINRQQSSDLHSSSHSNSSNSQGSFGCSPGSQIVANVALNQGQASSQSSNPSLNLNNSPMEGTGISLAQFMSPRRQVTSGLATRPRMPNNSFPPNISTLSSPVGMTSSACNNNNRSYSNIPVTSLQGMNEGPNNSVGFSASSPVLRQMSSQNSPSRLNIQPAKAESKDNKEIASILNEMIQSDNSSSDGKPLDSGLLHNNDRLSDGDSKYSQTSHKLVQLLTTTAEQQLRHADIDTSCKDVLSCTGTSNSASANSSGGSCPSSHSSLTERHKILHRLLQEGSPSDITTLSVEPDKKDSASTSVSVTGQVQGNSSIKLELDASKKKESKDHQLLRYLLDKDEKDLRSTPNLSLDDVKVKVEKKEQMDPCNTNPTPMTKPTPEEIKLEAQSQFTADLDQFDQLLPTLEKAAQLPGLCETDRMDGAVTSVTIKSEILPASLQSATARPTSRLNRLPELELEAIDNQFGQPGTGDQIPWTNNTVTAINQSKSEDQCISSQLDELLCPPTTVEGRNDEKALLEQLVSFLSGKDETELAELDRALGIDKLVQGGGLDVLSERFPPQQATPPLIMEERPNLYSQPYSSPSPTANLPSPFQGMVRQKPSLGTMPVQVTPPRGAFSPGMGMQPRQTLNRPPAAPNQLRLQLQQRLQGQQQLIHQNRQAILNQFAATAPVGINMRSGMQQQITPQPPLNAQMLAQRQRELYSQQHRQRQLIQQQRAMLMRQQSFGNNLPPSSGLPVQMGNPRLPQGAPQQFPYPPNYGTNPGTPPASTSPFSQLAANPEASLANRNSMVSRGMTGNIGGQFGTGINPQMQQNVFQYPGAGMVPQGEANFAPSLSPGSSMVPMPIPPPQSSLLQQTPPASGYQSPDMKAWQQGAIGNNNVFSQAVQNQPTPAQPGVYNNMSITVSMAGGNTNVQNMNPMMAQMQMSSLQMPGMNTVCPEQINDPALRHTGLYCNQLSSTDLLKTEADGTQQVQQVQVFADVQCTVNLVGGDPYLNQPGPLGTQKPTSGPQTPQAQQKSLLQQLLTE

SMILES | inhibition [1] | inhibition [2] | inhibition [3] | inhibition [4] | inhibition [5] | inhibition [6] | inhibition [7] | inhibition [8]
Cc1ccccc1CN1CC2=C(CCN(Cc3ccccc3)C2=O)N2CCN=C12 | 47.9% (active) | 70.7% (active) | 53.7% (active) | 66.9% (active) | 76.9% (active) | 96.3% (active) | 88.7% (active) | 77.8% (active)
CCCCCCCn1c2c(c(=N)c3ccccc31)CCC2 | 71.2% (active) | 79.5% (active) | 61.5% (active) | 79.1% (active) | 70.8% (active) | 111% (active) | 91.2% (active) | 94.7% (active)
C=CCn1c(C)cc(C(=O)CN2C(=O)c3ccccc3S2(=O)=O)c1C | 89.7% (active) | 74.1% (active) | 77.3% (active) | 72.7% (active) | 89% (active) | 91.1% (active) | 90.7% (active) | 83.8% (active)
Cc1onc(-c2ccccc2)c1C(=O)NC(=S)NNC(=O)c1ccccc1O | 54.8% (active) | 82% (active) | 66.5% (active) | 77.6% (active) | 70% (active) | 96.8% (active) | 83.4% (active) | 83.3% (active)
O=C(NC(NC(=S)N1CCOCC1)C(Cl)(Cl)Cl)c1ccc(Cl)cc1 (stereo not given) | 30.4% (inactive) | 18.7% (inactive) | 23% (inactive) | 15% (inactive) | 47.4% (active) | 53.2% (active) | 50.2% (active) | 20.3% (inactive)
CC1(C)N=C(N)N=C(N)N1CCCCc1ccccc1 | 45.9% (active) | 24.4% (inactive) | 56.8% (active) | 30.3% (active) | 61.4% (active) | 48.8% (active) | 38.2% (inactive) | 35.7% (active)
COc1cccc(/C=N/Nc2ncnc3scc(-c4ccccc4)c23)c1O | 83.3% (active) | 70.3% (active) | 76.8% (active) | 65.2% (active) | 89.1% (active) | 103% (active) | 89.4% (active) | 65.1% (active)
C(=NNc1ccc2ccccc2n1)c1ccccn1 | 60.6% (active) | -12% (inactive) | -75.3% (inactive) | -33.3% (inactive) | 65.4% (active) | 51% (active) | 59.2% (active) | -44.1% (inactive)
N#Cc1cc2c(nc1SCC(=O)N1CCOCC1)CCCCC2 | 21.1% (inactive) | 21.5% (inactive) | -34.5% (inactive) | -17.9% (inactive) | -55% (inactive) | -116% (inactive) | -87.7% (inactive) | -62.9% (inactive)
O=C1NC(=O)C(c2ccc(F)cc2)N1 (stereo not given) | 3.02% (inactive) | -3.31% (inactive) | -2.47% (inactive) | -5.94% (inactive) | 11% (inactive) | 8.89% (inactive) | 2.89% (inactive) | 4.11% (inactive)
Cc1ccc(O)c(N=Nc2nccs2)c1 | 65.3% (active) | 57% (active) | 36% (inactive) | 55.5% (active) | 79.3% (active) | 97.6% (active) | 78.5% (active) | 62.3% (active)
COc1ccc(NC(=O)c2sc(=O)n(Cc3cccc(C(F)(F)F)c3)c2C)cc1OC | 24.9% (inactive) | 57.4% (active) | 19% (inactive) | 52.7% (active) | 46% (active) | 67.8% (active) | 69% (active) | 73.9% (active)
Clc1ccc(OCCN2CCN(c3ncnc4sccc34)CC2)cc1 | 14.2% (inactive) | 40.4% (active) | -17.4% (inactive) | 42.2% (active) | 34.8% (active) | 58.5% (active) | 50.2% (active) | 46.7% (active)
O=C(O)CSCC(=O)Nc1ccc(C2CCCCC2)cc1 | 72% (active) | 62.4% (active) | 64.2% (active) | 63.7% (active) | 71.4% (active) | 78.8% (active) | 64.5% (active) | 63.6% (active)
CCCCC(=O)NC(c1ccc(Cl)cc1Cl)c1ccc2cccnc2c1O (stereo not given) | 39.4% (inactive) | 24.5% (inactive) | 27.4% (inactive) | 27.2% (active) | 64% (active) | 82% (active) | 60.9% (active) | 71.7% (active)
Cc1ccc2[nH]c3nc(N/N=C/c4cccc(O)c4)nnc3c2c1 | 35.7% (inactive) | 54.6% (active) | 27.8% (inactive) | 48.2% (active) | 51% (active) | 65.6% (active) | 63.6% (active) | 69.8% (active)
CCCCCn1c2c(c(=N)c3ccccc31)CCC2 | 45.1% (active) | 61.1% (active) | 32% (inactive) | 60% (active) | 44.3% (active) | 108% (active) | 83% (active) | 90.9% (active)
CCN(CC)c1ccc(C(=C2C=CC(=[N+](CC)CC)C=C2)c2ccc(N(CC)CC)cc2)cc1 | 85.3% (active) | 89.9% (active) | 60.9% (active) | 84.3% (active) | 85.6% (active) | 110% (active) | 97.1% (active) | 97.1% (active)

SMILES | inhibition [1] | inhibition [2] | inhibition [3] | inhibition [4] | inhibition [5] | inhibition [6] | inhibition [7] | inhibition [8]
Cc1nn(Cc2ccc(C(=O)Nc3nccs3)cc2)c(C)c1Cl | 21.7% (inactive) | 45.6% (active) | 17.9% (inactive) | 43.8% (active) | 46.8% (active) | 62.3% (active) | 67% (active) | 64.6% (active)
Cc1ccc2nc(NC(=O)CSCC(=O)OCC(=O)c3ccccc3)sc2c1 | 46.5% (active) | 39% (active) | 7.46% (inactive) | 30.5% (active) | 19.2% (inactive) | 52.4% (active) | 39.6% (inactive) | 32.6% (active)
CC(NNC(=S)N1CCN(c2ccccn2)CC1)c1nccc2ccccc12 (stereo not given) | 61.5% (active) | 54.2% (active) | 55.6% (active) | 59.5% (active) | 80.9% (active) | 97.1% (active) | 89.3% (active) | 61% (active)
CCCC(=O)NC(c1ccc(C)cc1)c1ccc2cccnc2c1O (stereo not given) | 73.8% (active) | 61.9% (active) | 61.4% (active) | 79% (active) | 86.1% (active) | 103% (active) | 90.8% (active) | 83.1% (active)
NS(=O)(=O)c1ccc(NC(=O)/C=C/c2ccc3c(c2)OCO3)cc1 | 10.8% (inactive) | 53.6% (active) | 17.1% (inactive) | 52% (active) | 47% (active) | 61.7% (active) | 62.2% (active) | 66.2% (active)
Cn1c2c(c(=O)n(C)c1=O)C(C(F)(F)F)(C(F)(F)F)N=C(c1ccc(Cl)cc1)N2 | 77.8% (active) | 85.7% (active) | 42.6% (inactive) | 83.9% (active) | 80.6% (active) | 104% (active) | 93.6% (active) | 86.7% (active)
O=C(N/N=C(\c1ccccc1)c1cccnc1)c1cccc(F)c1 | 37.5% (inactive) | 31.2% (active) | 31% (inactive) | 43% (active) | 84% (active) | 97.7% (active) | 85.7% (active) | 58.5% (active)
CCC1(OC(=O)CN(C)C)C(=O)OCc2c1cc1n(c2=O)Cc2cc3c(N)cccc3nc2-1 (stereo not given) | 89.8% (active) | 65.3% (active) | 62.3% (active) | 54.6% (active) | 83.5% (active) | 103% (active) | 90.5% (active) | 68.1% (active)
COc1ccccc1-n1c(-c2ccccc2)c[n+]2c1CCc1ccccc1-2 | 47.9% (active) and 39.9% (inactive) | 72.8% (active) and 57.1% (active) | 39.1% (inactive) and 29.1% (inactive) | 73.8% (active) and 53.7% (active) | 58.2% (active) and 36.6% (active) | 96.8% (active) and 84.2% (active) | 84.2% (active) and 76% (active) | 83.9% (active) and 70.9% (active)
CCN(CC)CCCNc1nc2ccccc2c2[nH]c3ccc(OC)cc3c12 | -19.2% (inactive) | 49% (active) | -3.04% (inactive) | 48.8% (active) | 30.1% (active) | 44.4% (active) | 60.5% (active) | 71.7% (active)
Cc1ccc2ccc3ccc(C)nc3c2n1 | 42.1% (inactive) | 70.6% (active) | 44.8% (inactive) | 68.2% (active) | 77.2% (active) | 85.8% (active) | 87.4% (active) | 68.9% (active)
COc1cc(NS(C)(=O)=O)ccc1Nc1c2ccccc2nc2ccccc12 | 63.6% (active) | -6.87% (inactive) | 61.1% (active) | -3.17% (inactive) | 46.6% (active) | 108% (active) | 52% (active) | 78.8% (active)
CC[n+]1ccc(/C=C/c2c[nH]c3ccccc23)cc1 | 8.39% (inactive) | 22.7% (inactive) | -16.8% (inactive) | 25.5% (active) | 18% (inactive) | 65% (active) | 55.9% (active) | 60.8% (active)
CN(C)c1ccc(/C=C/c2ccc3ccccc3[n+]2C)cc1 | 62.3% (active) | 74.5% (active) | 32.4% (inactive) | 74.3% (active) | 58.5% (active) | 76.8% (active) | 76.6% (active) | 70.9% (active)
COc1ccc(N=C(NN)c2ccc3ccccc3n2)cc1 | -51.2% (inactive) | -47.1% (inactive) | -105% (inactive) | -65% (inactive) | -92.3% (inactive) | -81.3% (inactive) | -83.5% (inactive) | -96.2% (inactive)
CN(C)CC1CCC/C(=C\c2ccc(OC(=O)c3ccc(Cl)cc3)cc2)C1=O (stereo not given) | 50.4% (active) | 60.2% (active) | 29.9% (inactive) | 58.1% (active) | 70.8% (active) | 89.9% (active) | 76.4% (active) | 69.3% (active)
OCC1OC(n2cnc3c(NCc4ccccc4O)ncnc32)C(O)C1O (stereo not given) | 81% (active) | 82.1% (active) | 45.3% (inactive) | 80% (active) | 87.5% (active) | 102% (active) | 90.3% (active) | 86.1% (active)
